# According to PubChem BioAssay (NCI):
# Compounds without any hit were thinned out: in the full panel of roughly 83,000, 20% have a hit.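 Growth was measured after 48 h exposure to one concentration of compound in 96-well plates. Values under 10 count as active.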 Calls of active or inactive are those of the source.
# Tested on: TK-10 renal
# Experiment: NCI-60 one-dose screen, 48 h (100 = growth as untreated, 0 = no growth, -100 = all killed)
# Conditions: 10 µM
row,Compound,growth
1,O=C(/C=C/c1ccc(Cl)cc1)c1nc2ccccc2n1Cc1ccc(F)cc1,58.1% (inactive)
2,CC1=C(CCC=O)C2=C(C)C3(CC3)[C@@](C)(O)C(=O)C2=C1,-91.6% (active)
3,O=C(NC([Se])=NC1CCCCC1)c1ccc2c(c1)OCO2,55.5% (inactive)
4,C[C@H]1[C@H](OC(=O)CCC(=O)N(CCCc2cn(-c3ccc(C#N)cc3)nn2)CCNc2ccnc3cc(Cl)ccc23)O[C@@H]2OC3(C)CC[C@H]4[C@H](C)CC[C@@H]1[C@@]24OO3,54.2% (inactive)
5,C[C@H]1[C@@H](Oc2ccc(-c3cn(-c4ccnc5cc(Cl)ccc45)nn3)cc2)O[C@@H]2OC3(C)CC[C@H]4[C@H](C)CC[C@@H]1[C@@]24OO3,35.4% (inactive)
6,COc1ccc(/C=C/C(=O)c2nc3ccccc3n2Cc2ccc(Br)cc2)cc1,110% (inactive)
7,COC(=O)CCn1c(-c2ccc(-n3cc(-c4ccc(O[C@H]5O[C@@H]6OC7(C)CC[C@H]8[C@H](C)CC[C@@H]([C@H]5C)[C@@]68OO7)cc4)nn3)cc2)nc2ccccc21,30.4% (inactive)
8,C[C@H]1[C@H](OC(=O)CCC(=O)N(CCCc2cn(-c3ccc([N+](=O)[O-])cc3)nn2)CCNc2ccnc3cc(Cl)ccc23)O[C@@H]2OC3(C)CC[C@H]4[C@H](C)CC[C@@H]1[C@@]24OO3,51.2% (inactive)

# Tested on: ACHN renal
# Experiment: as above
# Conditions: 10 µM
row,Compound,growth
1,O=C(/C=C/c1ccco1)c1nc2ccccc2n1Cc1ccc(Br)cc1,48.7% (inactive)
2,O=C(/C=C/c1ccco1)c1nc2ccccc2n1Cc1ccc(F)cc1,79.1% (inactive)
3,COc1cc2cc(C(=O)N3C[C@@H](CCl)c4c3cc(OC(=O)N3CCN(C)[C@@H]5CSSC[C@@H]53)c3ccccc43)[nH]c2c(OC)c1OC,-41.3% (active)
4,C#CC[Se]C(=O)c1ccc2n[se]nc2c1,35.6% (inactive)
5,O=C(/C=C/c1ccc(Cl)cc1Cl)c1nc2ccccc2n1Cc1ccc(F)cc1,48.7% (inactive)
6,O=C(/C=C/c1ccc(Cl)cc1)c1nc2ccccc2n1Cc1ccc(Br)cc1,51.1% (inactive)
7,CCOP(=O)(OCC)C(NC(C)=O)C(=O)SCCN (stereo unspecified),112% (inactive)
8,COc1cc2cc(C(=O)N3C[C@@H](CCl)c4c3cc(OC(=O)N3CCN(C)[C@@H]5CSSC[C@H]53)c3ccccc43)[nH]c2c(OC)c1OC,-31.2% (active)
9,COc1ccc2cc([C@H](C)C(=O)[Se]CCC#N)ccc2c1,-50% (active)
10,CC12OOC(C)(OO1)C2CCC(=O)OCCNc1ccnc2cc(Cl)ccc12 (stereo unspecified),-93.8% (active)
11,CC(C)N=C([Se])NC(=O)c1cccs1,47.2% (inactive)
12,Cc1ccc2[nH]c(=S)n(-c3ccc(F)cc3)c(=O)c2c1,101% (inactive)
13,CCOC(=O)C1=C(Nc2ccccc2)C(=O)OC12C(=O)Nc1ccccc12 (stereo unspecified),107% (inactive)
14,CC12CCC3(CCC(=O)NCCCNc4ccnc5cc(Cl)ccc45)[C@@](C)(OO[C@]3(C)O1)O2,-10.1% (active)
15,CC[C@]12C=CCN3CC[C@@]4(c5ccc(OC)cc5N(C)[C@H]4[C@@](O)(C(=O)OC)[C@@H]1OC(=O)CCCC[P+](C1CCCCC1)(C1CCCCC1)C1CCCCC1)[C@@H]32,18.7% (inactive)
16,CC(=O)Oc1ccccc1C(=O)[Se]C(=NC(C)C)NC(C)C,-80.8% (active)
17,COCCOCCOCCOc1ccc(-n2cc(CCCN(CCNc3ccnc4cc(Cl)ccc34)C(=O)CCC(=O)O[C@@H]3O[C@@H]4OC5(C)CC[C@H]6[C@H](C)CC[C@@H]([C@H]3C)[C@@]46OO5)nn2)cc1,47.1% (inactive)
18,C[C@H]1[C@@H](CC(=O)N[C@@H](Cc2coc3ccccc23)B(O)O)O[C@@H]2OC3(C)CC[C@H]4[C@H](C)CC[C@@H]1[C@@]24OO3,13.2% (inactive)
19,COP(=O)(CC(F)(F)C(F)(F)F)OC,-97.6% (active)
20,CC12OOC(C)(OO1)C2CCC(=O)NCCNc1ccnc2cc(Cl)ccc12 (stereo unspecified),97% (inactive)
21,CC[C@]12C=CCN3CC[C@@]4(c5ccc(OC)cc5N(C)[C@H]4[C@@](O)(C(=O)OC)[C@@H]1OC(=O)CCC[P+](c1ccc(C)cc1)(c1ccc(C)cc1)c1ccc(C)cc1)[C@@H]32,-97.8% (active)
22,CC(C)N=C([Se])NC(=O)c1ccccc1,-51.2% (active)
23,CC[C@]12C=CCN3CC[C@@]4(c5ccc(OC)cc5N(C)[C@H]4[C@@](O)(C(=O)OC)[C@@H]1OC(=O)CCC[P+](C1CCCCC1)(C1CCCCC1)C1CCCCC1)[C@@H]32,32% (inactive)
